Screening data as filed in PubChem BioAssay.
The list is not random: actives were taken first. Their share in the collection is about 1.4%.
SSB-PriA inh: inhibitors of Klebsiella pneumoniae PriA binding to SSB C-terminal tail, primary screen, biochemical, AlphaScreen | PriA–SSB C-terminal tail interaction (Klebsiella pneumoniae) | AlphaScreen SSBct-PriA binding, biotinylated peptide | inhibition, % at 33 µM | 0.6% of 430,000 active | AID 1272365, 2023; in the data active = inhibition mostly above about 37%, no sharp cut-off; inactive = mostly below about 20%;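 note: plate controls were negative control peptide for no effect and reference peptide for full effect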
PrP 5UTR inh: inhibition of PrP 5' UTR reporter expression; cell-based PrP 5' UTR mRNA reporter, plate reader; inhibition, % (concentration not given with the values); 0.35% of 340,000 active; AID 488862, 2010; in the data active = inhibition above about 52%; note: 0 = median of the neutral control wells
FadD28 binding: inhibitors of FadD28 bisubstrate probe binding, primary screen, biochemical, fluorescence polarization, single point | Mycobacterium tuberculosis FadD28 fatty-acid-AMP ligase | inhibition, % at 12.5 µM | 0.22% of 360,000 active; in the data active = inhibition above about 8.5%, passing the limit was not always enough
PrPC surface inh: inhibitors of human cell surface prion protein PrPC, primary screen, cell-based, TR-FRET; Major prion protein (Homo sapiens), P04156; TR-FRET read-out; inhibition, % at 13.8 µM; 0.43% of 370,000 active; in the data active = inhibition above about 24%; note: 0% = median of the test wells and 100% = reference compound wells
BH1578 lux ind: inducers of Vibrio cholerae quorum light production without autoinducers, primary screen, BH1578 luxS cqsA deficient, single point; V. cholerae BH1578 lux reporter, luminescence, 6 h; activation, % at 18.7 µM; 0.16% of 350,000 active; in the data active = activation mostly above about 9.7%, no sharp cut-off
* hit, by the source's call; i = inactive; / = no result shown; ! = not active in a repeat.

SMILES	SSB-PriA inh	PrP 5UTR inh	FadD28 binding	PrPC surface inh	BH1578 lux ind
O=C(Nc1ccc2c(c1)C(=O)NCCO2)c1cccc(C(F)(F)F)c1	-6.0	/	/	/	/
Nc1c(C(=O)NCc2ccccc2)nnn1Cc1ccccc1	98.2*	-1.0	0.1	13.8	-0.3
CCOC(=O)[C@]12Cc3cc(OC)ccc3[C@H]1N(CC(=O)OC)C(=O)c1ccccc12	/	/	/	0.3	/
O=C(Nc1nc(-c2ccc([N+](=O)[O-])cc2)cs1)C1CCCN1S(=O)(=O)c1ccc(Cl)s1 (stereo unspecified)	11.0	/	/	/	/
CCCCCSc1cc(OC)c(CCN)cc1OC	16.3	0.1	-1.7	-6.8	i
CN(C)CCCN(C(=O)c1ccc(S(=O)(=O)N2CCCc3ccccc32)cc1)c1nc2c(Cl)cccc2s1	39.0*	/	/	/	/
N#Cc1nc(-c2cccs2)oc1NCc1ccc2c(c1)OCO2	48.2*	1.0	-1.7	9.1	-0.5
Oc1ccc(COCc2ccccc2)c2cccnc12	83.8*	-19.7	-2.1	5.9	-2.2
CCc1cccc2c(C(=O)Cn3nnc(-c4ccc(OC)c(OC)c4)n3)c[nH]c12	-10.0	-12.7	73.0*	15.7	-0.4
COc1ccc(-c2nnn(CC(=O)NCc3ccc4c(c3)OCO4)n2)cc1OC	-11.7	-31.3	-3.2	9.8	-0.7
COC(CNC(=O)CSC1CCCC1)c1ccc(Cl)s1 (stereo unspecified)	-9.0	/	/	/	/
C#CCn1cc(C=NNc2nc3ccccc3[nH]2)c2ccccc21	44.0*	/	/	/	/
COc1nn(C)cc1C(=O)Nc1cnn(CC2COc3ccccc3O2)c1 (stereo unspecified)	-25.0	/	/	/	/
O=C(NCCn1ccc2ccccc21)C1CCCCC1	-2.4	-29.7	-2.5	5.1	i
Cc1ccnc2c(=O)cc[nH]c12	104.0*	/	/	/	/
CSc1ccccc1C(=O)NCCn1ccnc1-c1ncccn1	97.0*	/	/	/	/
Cc1ccc(N2CC(C(=O)NCCCn3ccnc3)CC2=O)cc1 (stereo unspecified)	-6.0	-20.1	0.6	8.3	i
Brc1ccc(-c2cn3c(n2)CCc2ccc4cccnc4c2-3)cc1	53.4*	-1.7	-2.1	-10.0	-1.9
N#Cc1cccc(C(=O)N2CCCC[C@H](c3ccc(F)cc3)C2)c1	-4.0	/	/	/	/
CC(C)(C)c1ccc(NC(=O)Nc2ccc(OCC(=O)N3CCOCC3)cc2)cc1	5.4	-61.3	24.6*	7.5	2.9
Cc1c(Cl)ccc2sc(N(CCCn3ccnc3)C(=O)c3ccco3)nc12	69.3*	/	/	/	/
CN(C)CCCN(C(=O)c1cc(-c2cccs2)nc2ccccc12)c1nc2ccc(F)cc2s1	40.9*	-9.0	-5.6	-15.4	-0.3
Cn1nnnc1SCC(=O)c1ccc2c(c1)OCCO2	-1.7	-42.5	-0.4	1.1	1.9
CC(C)CS(=O)(=O)C1CN(C(=O)c2ccc(Cl)s2)C1	2.0	/	/	/	/
CCN=C1NN=C(c2cc(C)n(CCc3ccccc3)c2C)CS1	-7.2	-46.7	-2.1	-8.1	-0.2
SMILES	SSB-PriA inh	PrP 5UTR inh	FadD28 binding	PrPC surface inh	BH1578 lux ind
O=C(c1ccco1)N(CCCn1ccnc1)c1nc2c(Cl)cccc2s1	64.3	/	/	/	/
Cc1cc(NC(=O)CSC2=Nc3ccccc3C3=NC(Cc4ccccc4)C(=O)N23)n[nH]1 (stereo unspecified)	-5.8	-23.4	-1.5	2.2	25.8*
O=C(c1cc2ccccc2o1)N1CC(N2C(=O)CCC2=O)C1	-8.0	/	/	/	/
Cc1nn(-c2ccccc2)c2[nH]cc(C(=O)N3CCN(C(=O)c4ccco4)CC3)c(=O)c12	10.0	/	/	/	/
CCCn1nc(NS(=O)(=O)c2cccc3nonc23)c2cc3cccc(C)c3nc21	1.7	-2.1	9.9*	-6.3	i
c1ccc(-c2nc(N3CCCCCC3)c3ccccc3n2)nc1	86.7*	-11.4	-0.9	2.3	i
COc1ccc(OC)c2sc(N(CCN3CCOCC3)C(=O)c3ccc4c(c3)CCCC4)nc12	41.0*	/	/	/	/
Cc1ccc(C(=O)OCC(=O)Nc2ccc(N(C)C)cc2)cc1NC(=O)c1ccco1	-2.4	-11.4	-4.4	-6.3	-0.7
CCSc1nc(NC(C)C)c2cnn(CCNC(=O)C3CCCCC3)c2n1	-11.0	/	/	/	/
C[C@H](CO)N1C[C@H](C)[C@@H](CN(C)S(C)(=O)=O)Oc2c(NC(=O)Nc3ccc4c(c3)OCO4)cccc2C1=O	-13.9	-15.0	1.8	-0.4	i
CCOC(=O)Cn1cc(C(=O)c2ccco2)c2ccccc21	-20.0	-25.5	15.0*	3.9	i
Cc1cccc(NC(=S)NN=C2CC(C)(C)Oc3ccc(O)cc32)c1	46.8*	/	/	/	/
O=S(=O)(NCC[C@H](O)c1ccsc1)c1ccccc1Cl	-1.0	/	/	/	/
CCCCc1nnc(NC(=O)Cc2ccc(OC)c(S(=O)(=O)N3CCOCC3)c2)s1	-13.5	-23.7	-0.9	5.0	0.7
O=C(C[C@H]1CCCCN1S(=O)(=O)c1ccc(Cl)cc1)Nc1ccc2c(c1)OCO2	-18.0	/	/	/	/
CCc1nnc(NC(=O)c2ccc(Cl)nc2)s1	-12.8	-10.3	-5.1	0.1	-0.8
Cc1ccn(-c2ccc(Nc3ccc(NC(=O)c4ccccc4Br)cc3)nn2)n1	35.0*	/	/	/	/
COc1ccc(C)c2sc(N(CCCn3ccnc3)C(=O)Cc3ccccc3)nc12	33.0*	/	/	/	/
CCc1ccccc1Sc1nccn2c(=O)n(CC(=O)N3CCN(c4ccccc4F)CC3)nc12	1.0	/	/	/	/
CCN(CC)S(=O)(=O)c1ccc(NC(=O)Nc2cccc(C(F)(F)F)c2)cc1	-4.7	-25.1	-2.1	42.8*	-0.3
O=C(NCc1cnn2ccccc12)c1c[nH]c2ccccc12	-2.0	/	/	/	/
O=C(COC(=O)/C=C/c1ccccc1)NC1CCCCC1	-0.6	-6.7	-2.1	-0.1	i
COc1ccc(Nc2nc(NN)nc(Nc3ccc(OC)cc3)n2)cc1	100.3*	-7.5	-2.0	10.0	-0.3
Cc1cccc(NC(=O)CN2C(=O)S/C(=C\c3cc(C)n(C)c3C)C2=O)c1	12.1	-12.9	33.6*	-12.9	-0.2
O=C(Cc1ccccc1)Nc1ccc(-c2ccc3nnc(-c4ccccn4)n3n2)cc1	95.0*	/	/	/	/
SMILES	SSB-PriA inh	PrP 5UTR inh	FadD28 binding	PrPC surface inh	BH1578 lux ind
CC(C)Sc1ccc(CC(=O)O)cc1	-9.0	/	/	/	/
CC(C)OC(=O)C1C2C=CC3(CN(CC4CCCO4)C(=O)C13)O2 (stereo unspecified)	-11.7	-16.6	0.2	2.4	20.7*
COc1ccc(C)cc1N	/	/	/	-2.5	/
C[C@](O)(CNC(=O)c1cc(C2CC2)on1)c1cc2ccccc2s1	-9.0	/	/	/	/
COc1ccc(CCC(=O)NCCSc2ncc(-c3ccc(OC)cc3)[nH]2)cc1	38.0*	/	/	/	/
Cc1c(C(=N)C(C#N)C#N)c(=N)oc2c1ccc1ccccc12	70.0*	-31.6	-2.4	-9.5	-0.7
Cn1cccc1C(CNC(=O)c1ccc2ccccc2c1)N1CCCC1 (stereo unspecified)	22.0*	/	/	/	/
Oc1c(I)cc(I)c2cccnc12	58.4*	-12.9	-1.5	-4.0	i
CC(C)c1ccc(C=Nn2c(-c3ccccc3)n[nH]c2=S)cc1	6.6	/	/	/	/
O=C(CN1C(=O)N(c2ccc(Cl)cc2)S(=O)(=O)c2ccccc21)N1CCCc2ccccc21	3.0	/	/	/	/
C=CCN(c1ccccc1)S(=O)(=O)c1cccc(C(=O)Nc2ccc(N3CCOCC3)cc2)c1	42.6*	-15.8	1.4	9.8	i
O=C1CN(C(=O)CSc2nnc(-c3ccccc3)c(-c3ccccc3)n2)c2ccccc2N1	6.0	/	/	/	/
Cc1cc(/C=C2\SC(=S)NC2=O)c(C)n1-c1cccc(O)c1	2.2	-45.6	16.7*	-2.6	3.2
O=C(O)c1ccc(C(=O)Nc2ccc(Cl)cc2)c(C(=O)O)c1	-9.0	/	/	/	/
O=C(Nc1ccc(F)c(F)c1)c1cc(=O)c(OCc2ccc(F)cc2)co1	-11.0	/	/	/	/
O=C(NCC1CCN(c2ccccn2)CC1)NC(c1ccccc1)c1ccccc1	8.0	/	/	/	/
O=[N+]([O-])c1cc(Cl)ccc1Nc1ccc(O)cc1	103.3*	/	/	/	/
